Six compounds from PubChem BioAssay (EPA / NIEHS) can be followed below.

Assay [1] can be described thus: BSK_CASM3C_SRB: Viability Assessment in the BioMAP Diversity Plus: CASM3C Assay (AID 2283050).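 Further: total protein by SRB staining as cytotoxicity measure in parallel cultures; cells exposed to compound for 24 h.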 To be noted: primary human coronary artery smooth muscle cells.
Read-out in assay [2]: Thrombomodulin, THBD (gene 7056)
Kind of assay: BSK_CASM3C_Thrombomodulin: BioMAP Diversity Plus: CASM3C Assay for Thrombomodulin Biomarker Activity (AID 2283051).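 Further: thrombomodulin protein level measured by ELISA 24 h after dosing.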 The following applies: primary human coronary artery smooth muscle cells; actives raise or lower the signal.

Read-out in assay [3]: Tissue Factor, F3 (gene 2152)
Kind of assay: BSK_CASM3C_TissueFactor: BioMAP Diversity Plus: CASM3C Assay for Tissue Factor Biomarker Activity (AID 2283052).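 Further: cell surface tissue factor protein level read by ELISA.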 To be noted: primary human coronary artery smooth muscle cells; actives raise or lower the signal.

Read-out in assay [4]: Interferon-gamma inducible Protein 10 (IP10), CXCL10 (gene 3627)
Kind of assay: BSK_hDFCGF_IP10: BioMAP Diversity Plus: hDFCGF Assay for Interferon-gamma inducible Protein 10 (IP10) Biomarker Activity (AID 2283053). To be noted: primary human foreskin fibroblasts; actives raise or lower the signal. In outline: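 Chemical-treated human skin fibroblasts (primary) were sampled at 24 h for IP-10 by ELISA. Both increases and decreases relative to DMSO were scored.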

Read-out in assay [5]: Urokinase-type plasminogen activator receptor (uPAR), PLAUR (gene 5329)
Kind of assay: BSK_CASM3C_uPAR: BioMAP Diversity Plus: CASM3C Assay for Urokinase-type plasminogen activator receptor (uPAR) Biomarker Activity (AID 2283054).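 Further: cell-surface uPAR protein level quantified by ELISA.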 To be noted: primary human coronary artery smooth muscle cells; actives raise or lower the signal.

Read-out in assay [6]: Vascular cell adhesion molecule 1 (VCAM1), VCAM1 (gene 7412)
Kind of assay: BSK_CASM3C_VCAM1: BioMAP Diversity Plus: CASM3C Assay for Vascular cell adhesion molecule 1 (VCAM1) Biomarker Activity (AID 2283055).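 Further: VCAM-1 protein level quantified by ELISA on the cells.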 The following applies: primary human coronary artery smooth muscle cells; actives raise or lower the signal.

Read-out in assay [7]: Epidermal growth factor receptor (EGFR), EGFR (gene 1956)
Kind of assay: BSK_hDFCGF_EGFR: BioMAP Diversity Plus: hDFCGF Assay for Epidermal growth factor receptor (EGFR) Biomarker Activity (AID 2283057). The following applies: primary human foreskin fibroblasts; actives raise or lower the signal. An outline of the steps:
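Cell-based multiplexed assay in primary human foreskin fibroblasts. EGFR is read by ELISA 24 h after treatment and compared with DMSO controls.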

Read-out in assay [8]: Interleukin-8 (IL8), CXCL8 (gene 3576)
Kind of assay: BSK_hDFCGF_IL8: BioMAP Diversity Plus: hDFCGF Assay for Interleukin-8 (IL8) Biomarker Activity (AID 2283058). The following applies: primary human foreskin fibroblasts; actives raise or lower the signal. In outline: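 Cells used are human skin primary fibroblasts. Chemical is added, cultures run 24 h, then IL-8 is quantified by ELISA, and gain or loss versus DMSO control is fitted in both directions.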

Assay [9] can be described thus: BSK_hDFCGF_Proliferation: Cell Proliferation Assessment in the BioMAP Diversity Plus: hDFCGF Assay (AID 2283059).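 Further: curves fitted for both rise and fall of signal versus DMSO baseline.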 The following applies: primary human foreskin fibroblasts. An outline of the steps: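 This proliferation readout used SRB total-protein staining of human foreskin fibroblasts […], normalized to DMSO with bidirectional curve fitting.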

Read-out in assay [10]: Macrophage colony-stimulating factor (MCSF), CSF1 (gene 1435)
Kind of assay: BSK_hDFCGF_MCSF: BioMAP Diversity Plus: hDFCGF Assay for Macrophage colony-stimulating factor (MCSF) Biomarker Activity (AID 2283060). The following applies: primary human foreskin fibroblasts; actives raise or lower the signal. An outline of the steps: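 Primary human foreskin fibroblasts dosed with chemical; 24 h later, M-CSF quantified by ELISA; curves fitted in both directions vs DMSO negative control.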

A short description of assay [11]: BSK_hDFCGF_SRB: Viability Assessment in the BioMAP Diversity Plus: hDFCGF Assay (AID 2283061).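 Further: cells exposed to compound for 24 h before the read.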 To be noted: primary human foreskin fibroblasts. In outline: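 Readout is SRB absorbance at 560 nm, reflecting total protein in parallel cultures of human foreskin fibroblasts harvested 24 h after chemical dosing. Activity was fitted bidirectionally relative to DMSO.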

Read-out in assay [12]: TIMP metallopeptidase inhibitor 1 (TIMP1), TIMP1 (gene 7076)
Kind of assay: BSK_hDFCGF_TIMP1: BioMAP Diversity Plus: hDFCGF Assay for TIMP metallopeptidase inhibitor 1 (TIMP1) Biomarker Activity (AID 2283062). To be noted: primary human foreskin fibroblasts; actives raise or lower the signal. An outline of the steps: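 Human skin fibroblasts (primary), hDFCGF system; compound exposure 24 h; TIMP-1 by ELISA; bidirectional fit vs DMSO negative control; overt cytotoxicity by SRB in parallel wells.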

Read-out in assay [13]: Monokine induced gamma interferon (MIG), CXCL9 (gene 4283)
Kind of assay: BSK_hDFCGF_MIG: BioMAP Diversity Plus: hDFCGF Assay for Monokine induced gamma interferon (MIG) Biomarker Activity (AID 2283063). To be noted: primary human foreskin fibroblasts; actives raise or lower the signal. An outline of the steps: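 Chemicals were added to primary human foreskin fibroblast cultures, which were sampled 24 h later. MIG levels were then quantified by ELISA and responses fitted in both directions relative to DMSO.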

Read-out in assay [14]: Matrix Metallopeptidase 1 (MMP1), MMP1 (gene 4312)
Kind of assay: BSK_hDFCGF_MMP1: BioMAP Diversity Plus: hDFCGF Assay for Matrix Metallopeptidase 1 (MMP1) Biomarker Activity (AID 2283064). The following applies: primary human foreskin fibroblasts; actives raise or lower the signal. An outline of the steps:
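ELISA read-out of MMP1 from human foreskin fibroblasts (primary skin cells), 24 h post-dose. Gain or loss of signal was fitted bidirectionally versus DMSO negative control; cytotoxicity was checked by SRB in parallel cultures.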

Read-out in assay [15]: Vascular cell adhesion molecule 1 (VCAM1), VCAM1 (gene 7412)
Kind of assay: BSK_hDFCGF_VCAM1: BioMAP Diversity Plus: hDFCGF Assay for Vascular cell adhesion molecule 1 (VCAM1) Biomarker Activity (AID 2283065).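 On AC50: VCAM-1 protein level quantified by ELISA after 24 h chemical exposure.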 The following applies: primary human foreskin fibroblasts; actives raise or lower the signal. An outline of the steps:
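Human foreskin fibroblast primary cells, chemical exposure 24 h; VCAM-1 by ELISA; bidirectional fit, DMSO = negative control/baseline.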

Read-out in assay [16]: Plasminogen activator inhibitor-1 (PAI1), SERPINE1 (gene 5054)
Kind of assay: BSK_hDFCGF_PAI1: BioMAP Diversity Plus: hDFCGF Assay for Plasminogen activator inhibitor-1 (PAI1) Biomarker Activity (AID 2283066). To be noted: primary human foreskin fibroblasts; actives raise or lower the signal. An outline of the steps:
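Human skin fibroblast cultures receive chemical for 24 h before PAI-1 is measured by ELISA; signal changes are fitted bidirectionally against DMSO-treated wells.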

Read-out in assay [17]: Intercellular Adhesion Molecule 1 (ICAM1), ICAM1 (gene 3383)
Kind of assay: BSK_KF3CT_ICAM1: BioMAP Diversity Plus: KF3CT Assay for Intercellular Adhesion Molecule 1 (ICAM1) Biomarker Activity (AID 2283067). The following applies: primary human keratinocytes with fibroblasts; actives raise or lower the signal. In outline:
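ICAM-1 levels are measured by ELISA 24 h after dosing a primary human co-culture of keratinocytes and foreskin fibroblasts. Activity in either direction is fitted relative to DMSO vehicle.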

Read-out in assay [18]: Interferon-gamma inducible Protein 10 (IP10), CXCL10 (gene 3627)
Kind of assay: BSK_KF3CT_IP10: BioMAP Diversity Plus: KF3CT Assay for Interferon-gamma inducible Protein 10 (IP10) Biomarker Activity (AID 2283068). The following applies: primary human keratinocytes with fibroblasts; actives raise or lower the signal. An outline of the steps:
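Signal is secreted/surface IP-10 by ELISA in a human primary skin co-culture of keratinocytes and foreskin fibroblasts, taken 24 h post-dosing; DMSO served as negative control.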

A short description of assay [19]: BSK_KF3CT_SRB: Viability Assessment in the BioMAP Diversity Plus: KF3CT Assay (AID 2283069).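 Further: total protein by sulforhodamine B staining as a cytotoxicity measure; read 24 h after compound addition; fitted for both signal gain and loss against DMSO baseline.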 The following applies: primary human keratinocytes with fibroblasts. An outline of the steps: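 SRB read-out at 560 nm (0.1% stain, TCA-fixed cells) gauges overt cytotoxicity in a human skin keratinocyte–fibroblast co-culture 24 h post-dosing. Signal change was fitted bidirectionally relative to DMSO control.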

The source made the active and inactive calls. How the source made its calls: active means hit-call score of the fitted dose curve at least 0.9, where 1 is the maximum; inactive means score below 0.9.

With `CSc1nc(NC(C)C)nc(NC(C)C)n1`, the result in assay [1], in [2], in assay [3], in assay [4], in assay [5] and in [6] was inactive. The result in [7], in assay [8], in assay [9], in assay [10], in assay [11] and in assay [12] was inactive. For the same compound, the outcome in assay [13], in assay [14], in assay [15], in assay [16], in assay [17] and in [18] was inactive. In addition, the result in [19] was inactive.

A word on the AC50: it is the midpoint of the concentration-response curve, whichever way the signal moves. As for `FC(F)C(F)(F)OCC(Cn1cncn1)c1ccc(Cl)cc1Cl` (stereo not drawn), the outcome in [1], in assay [2], in [3], in [5], in assay [6] and in assay [7] was inactive. The outcome in assay [11], in assay [12], in assay [13], in [14], in [15] and in assay [17] was inactive. For the same compound, the result in assay [18] and in assay [19] was inactive. The AC50 in [4] was 27.8 µM (active); in assay [9] it was 5.24 µM (active); in assay [10], 23.4 µM (active); in assay [16], 19.4 µM (active).

With `CCCOCC(=Nc1ccc(Cl)cc1C(F)(F)F)n1ccnc1`, the outcome in [1], in assay [3] and in assay [5] was inactive. In addition, the AC50 in assay [2] is 20.9 µM (active); in assay [4] it was 31.1 µM (active); in [6] it was 20 µM (active); in assay [7] it was 33.8 µM (active); in [9], 21.2 µM (active); in assay [10] it was 24.3 µM (active). Further, the AC50 in assay [11] was 30.4 µM (active); in assay [12] it was 32 µM (active); in assay [14], 33.2 µM (active); in assay [15] it was 27.9 µM (active); in [16], 26.3 µM (active); in [17], 29.7 µM (active). Besides, the AC50 in assay [18] is 29.1 µM (active); in assay [19], 32.7 µM (active).

Regarding `CCCCSP(=O)(SCCCC)SCCCC`, the AC50 was 31.7 µM (active) in assay [1]; 20 µM (active) in [2]; 20 µM (active) in [4]; 30.6 µM (active) in assay [9]; 14.6 µM (active) in assay [10]. Also, the outcome in [3], in assay [5], in [6], in [7], in assay [11] and in assay [12] was inactive. In addition, the outcome in assay [13], in [14], in assay [15], in assay [16], in assay [17] and in assay [18] was inactive. The result in [19] was inactive.

`C#CCC1=C(C)C(OC(=O)C2C(C=C(C)C)C2(C)C)CC1=O` (stereo not drawn): the outcome in assay [1], in assay [2], in assay [3], in assay [5], in assay [6] and in [7] was inactive. Also, the result in assay [12], in assay [17] and in assay [18] was inactive. The AC50 in assay [4] is 29.6 µM (active); in assay [9] it was 31.5 µM (active); in assay [10], 29.2 µM (active); in assay [11], 33.3 µM (active); in assay [13], 37 µM (active); in assay [14] it was 31.6 µM (active). In addition, the AC50 is 34.8 µM (active) in assay [15], 32 µM (active) in assay [16] and 22.3 µM (active) in [19].

As to `CCc1cnc(C2=NC(C)(C(C)C)C(=O)N2)c(C(=O)O)c1` (stereo not drawn), the result in [1], in [2], in [3], in assay [4], in assay [5] and in assay [6] was inactive. Moreover, the result in assay [7], in [9], in [10], in [11], in assay [12] and in assay [13] was inactive. In addition, the outcome in assay [14], in assay [15], in assay [16], in [17], in assay [18] and in assay [19] was inactive.
